The values that follow come from PubChem BioAssay (NCI).

Compounds without any hit were thinned out: in the full panel of roughly 83,000, 20% have a hit.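 Cells were grown in 96-well plates and exposed to the test compound at a single concentration for 48 hours; results are reported as percent growth, with values below 10 considered active.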 A number with no mark means an inactive call. The source made the active and inactive calls.

Holding throughout (assay): NCI-60 one-dose screen, 48 h (100 = growth as untreated, 0 = no growth, -100 = all killed)
Experiment [1] has as its system T-47D breast. The note with it: 10 µM.
The subject of experiment [2] is BT-549 breast. The note with it: 10 µM.
For experiment [3], the system named is MDA-MB-435 melanoma. The note with it: 10 µM.
Experiment [4] concerns SW-620 colon. The note with it: 10 µM.
For experiment [5], the system named is MCF7 breast. The note with it: 10 µM unless noted.
In experiment [6] the test system is HCT-116 colon. The note with it: 10 µM.
Experiment [7] relates to HCC-2998 colon. The note with it: 10 µM.
The test system of experiment [8] is KM12 colon. The note with it: 10 µM.

As for `COc1ccc(OC)c(/C=C2\CCc3ccccc3C2=O)c1`, the growth is 56.3% in experiment [1]; 44.3% in experiment [2]; -37.9% (active) in experiment [3]; 17.4% in experiment [4]; 12.1% in experiment [5]; 19.3% in experiment [6]. Besides, the figures for the growth in experiment [7] and in experiment [8] were 73.9% and 22.8%, respectively.

In the case of `CCC/C=C(\C)C(C)(C#N)C(=O)OCC` (centres undefined), the growth in experiment [1] is 112%; in experiment [2], 116%; in experiment [3] it was 96.3%; in experiment [4], 109%; in experiment [5], 97.1%; in experiment [6], 120%. The growth in experiment [7] is 118%; in experiment [8], 110%.

As to `O=C(O)CSCSCC(=O)O`, the growth in experiment [1] was 95.4%; in experiment [2], 101%; in experiment [3], 99.6%; in experiment [4] it was 105%; in experiment [5], 99.6%; in experiment [6], 106%. Also, the growth in experiment [7] and in experiment [8] was 109% in each case.

Consider `COCCCC/C(=N\OCCN)c1ccc(C(F)(F)F)cc1`, for which the growth in experiment [1] was 86.4%; in experiment [2], 107%; in experiment [3], 99.4%; in experiment [4] it was 97.1%; in experiment [5], 108%; in experiment [6], 101%. For the same compound, the growth in experiment [7] is 116%; in experiment [8], 107%.

On to `CCCCC(=O)c1ccc(OC)cc1`, for which the growth is 110% in experiment [1]; 102% in experiment [2]; 98.7% in experiment [3]; 101% in experiment [4]; 97.6% in experiment [5]; 101% in experiment [6]. The growth is 116% in experiment [7] and 104% in experiment [8].

Take `C#C[C@H]1CCCCCC1O` (some centres undefined): the growth in experiment [1] is 95.4%; in experiment [2], 113%; in experiment [3] it was 109%; in experiment [4], 104%; in experiment [5], 107%; in experiment [6] it was 106%. Further, the growth is 102% in experiment [7] and 107% in experiment [8].

Consider `S=C1NCc2cncnc2N1`, for which the growth was 105% in experiment [1]; 100% in experiment [2]; 101% in experiment [3]; 109% in experiment [4]; 93.4% in experiment [5]; 99.1% in experiment [6]. Further, the growth in experiment [7] and in experiment [8] was 106% throughout.

As to `CC(=O)c1ccc(N=C(C#N)C2=C(O)c3ccccc3C2=O)cc1`, the growth is 93.4% in experiment [1]; 98.3% in experiment [2]; 110% in experiment [3]; 114% in experiment [4]; 83.1% in experiment [5]; 106% in experiment [6]. The figures for the growth in experiment [7] and in experiment [8] were 98.1% and 107%, respectively.

Turning to `Oc1ccc2c(c1)OCC1(O)Cc3cc(O)c(O)cc3C21` (centres undefined), the growth in experiment [1] was 168%; in experiment [2], 88.9%; in experiment [3], 92.3%; in experiment [4], 95%; in experiment [5], 103%; in experiment [6], 84.1%. The growth in experiment [7] is 64.8%; in experiment [8], 96.5%.

Regarding `COc1cc(C(N)=O)cc(OC)c1OC`, the growth is 110% in experiment [1]; 108% in experiment [2]; 116% in experiment [3]; 109% in experiment [4]; 105% in experiment [5]; 105% in experiment [6]. Further, the growth in experiment [7] was 105%; in experiment [8], 107%.

`CCN1C(=O)/C(=C/C=C/N(C)c2ccccc2)SC1=S`: the growth in experiment [1] was 79.8%; in experiment [2], 80.5%; in experiment [3], 93.9%; in experiment [4], 106%; in experiment [5] it was 88.6%; in experiment [6], 95.1%. Also, the growth is 93.6% in experiment [7] and 106% in experiment [8].

On to `CCCCOC(=O)c1ccc(C(C)C)cc1`, for which the growth in experiment [1] is 88.7%; in experiment [2] it was 92.1%; in experiment [3] it was 103%; in experiment [4], 111%; in experiment [5], 94.9%; in experiment [6], 85.4%. The values for the growth in experiment [7] and in experiment [8] were 107% and 104%, respectively.

Take `Oc1ccc(N=Nc2ccc(Br)cc2)c(O)c1`: the growth in experiment [1] was 28%; in experiment [2] it was 46.1%; in experiment [3] it was -49% (active); in experiment [4], 18.8%; in experiment [5] it was 15.6%; in experiment [6], 18.1%. The growth in experiment [7] was 33.6%; in experiment [8] it was 8.35% (active).

For `O=C(O)c1ccc(S(=O)(=O)O)cc1`, the growth is 106% in experiment [1]; 121% in experiment [2]; 114% in experiment [3]; 104% in experiment [4]; 96.2% in experiment [5]; 108% in experiment [6]. In addition, the growth in experiment [7] was 105%; in experiment [8], 109%.

Turning to `O=C(Cc1ccccc1)Cc1ccccc1`, the growth was 102% in experiment [1]; 107% in experiment [2]; 105% in experiment [3]; 101% in experiment [4]; 106% in experiment [5]; 98.1% in experiment [6]. The growth was 114% in experiment [7] and 103% in experiment [8].

For the compound `O=c1cc(-c2ccccc2)[nH]c(=S)[nH]1`, the growth in experiment [1] was 107%; in experiment [2], 97.5%; in experiment [3], 104%; in experiment [4], 104%; in experiment [5], 95.3%; in experiment [6] it was 101%. Also, the growth in experiment [7] was 104%; in experiment [8], 96.7%.

Turning to `COC(=O)c1ccccc1Br`, the growth in experiment [1] was 109%; in experiment [2] it was 109%; in experiment [3] it was 98.5%; in experiment [4], 109%; in experiment [5] it was 106%; in experiment [6], 92%. For the same compound, the growth is 106% in experiment [7] and 94.7% in experiment [8].

Consider `CC(C)=NNc1ccc([N+](=O)[O-])cc1[N+](=O)[O-]`, for which the growth in experiment [1] was 64.9%; in experiment [2], 90.9%; in experiment [3] it was 84.2%; in experiment [4], 85.7%; in experiment [5], 93.7%; in experiment [6], 82.5%. Moreover, the growth is 87% in experiment [7] and 86.4% in experiment [8].
